Calls of active or inactive are those of the source. Rule for the calls: active = hit-call score of the fitted dose curve at least 0.9, where 1 is the maximum; inactive = score below 0.9.
read-out: Monokine induced gamma interferon (MIG), CXCL9 (gene 4283); test: BSK_3C_MIG: BioMAP Diversity Plus: 3C Assay for Monokine induced gamma interferon (MIG) Biomarker Activity (AID 2283021); conditions: primary human endothelial cells (HUVEC); actives raise or lower the signal;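 for AC50: MIG protein level measured by immunoassay in the treated endothelial cultures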
Procedure: BSK_3C is a cell-based, multiplexed-readout assay that uses umbilical vein endothelium, a human vascular primary cell, with measurements taken at 24 hours after chemical dosing in a 96-well plate.BSK_3C_MIG is an assay component measured in the BSK_3C assay. It measures MIG antibody related to regulation of gene expression using ELISA technology.Data from the assay component BSK_3C_MIG was analyzed into 1 assay endpoint. This assay endpoint, BSK_3C_MIG, was analyzed with bidirectional fitting relative to DMSO as the negative control and baseline of activity. Using a type of binding reporter, gain or loss-of-signal activity can be used to understand changes in the signaling as they relate to the gene CXCL9. Furthermore, this assay endpoint can be referred to as a primary readout, because this assay has produced multiple assay endpoints where this one serves a signaling function. To generalize the intended target to other relatable targets, this assay endpoint is annotated to the cytokine intended target family, where the subfamily is chemotactic factor.
The levels of cell surface (or secreted, indicated by the prefix "s") biomarker endpoints were measured by ELISA. Overt cytotoxicity to cells in confluent adherent cultures (all systems other than the BT system) was assessed by measuring total protein levels using sulforhodamine B (SRB) staining in parallel cultures at the time of biomarker measurements, indicated as SRB endpoints. For proliferation assays for adherent cell types, individual cell types are cultured at sub-confluence and relative cell numbers quantified by SRB staining at time points optimized for each system (48 h: 3C and CASM3C systems; 72 h: BT and HDF3CGF systems; 96 h: SAg system). SRB was performed by staining cells with 0.1% SRB after fixation with 10% TCA and reading wells at 560 nm.Viability and proliferation of PBMC (T cells) was quantified by Alamar Blue reduction for the SAg and BT systems. For PBMC viability (referred to as PBMC Cytotoxicity within the assay endpoint names), cells were plated (75,000/well in a 96-well plate) and then chemical samples added for 1 h before addition of activators, SEB and TSST-1 (20 ng/mL final concentration each). Cells were incubated for 90 h. Then, Alamar Blue (20 uL/well) (Invitrogen, Cat DAL1100) was added for 6 h, and the plates were read with a fluorescence microplate reader at 546/580 nm (excitation/emission). For PBMC proliferation, cells were plated and activated as above but incubated for only 16 h prior to addition of Alamar Blue. Plates were read after 6 h.

Row | Compound | outcome | AC50
1 | O=C(CCl)NCO | inactive | –
2 | OC(Cc1ccccc1Cl)(Cn1[nH]cnc1=S)C1(Cl)CC1 (stereo not given) | inactive | –
3 | O=S(=O)(c1ccc(Cl)cc1)c1cc(Cl)c(Cl)cc1Cl | inactive | –
4 | O=C(O)COc1cc(Cl)c(Cl)cc1Cl | inactive | –
5 | CC(C=O)Cc1ccc2c(c1)OCO2 (stereo not given) | inactive | –
6 | CCOP(=O)(OCC)OC(=CCl)c1ccc(Cl)cc1Cl | inactive | –
7 | O=[N+]([O-])c1ccc(Nc2ccccc2)cc1 | inactive | –
8 | CCCCN(CCCC)C(=S)[S-].CCCCN(CCCC)C(=S)[S-].[Ni+2] | inactive | –
9 | Cc1cc(C(C)(C)c2ccc(O)c(C)c2)ccc1O | inactive | –
10 | Cc1ccccc1OP(=O)(Oc1ccccc1C)Oc1ccccc1C | inactive | –
11 | O=C1C=CC(=O)c2ccccc21 | – | 6.7 µM (active)
12 | C#CCOC(=O)/C=C(C)/C=C/CC(C)CCCC(C)C (stereo not given) | inactive | –
13 | O=S(=O)(C(Cl)(Cl)Cl)C(Cl)(Cl)Cl | – | 3.82 µM (active)
14 | Cc1cc(Cl)ccc1N | inactive | –
15 | [Cl][Sn]([c]1ccccc1)([c]1ccccc1)[c]1ccccc1 | – | 0.436 µM (active)
16 | Oc1cccc(-c2ccccc2)c1 | inactive | –
17 | CC1(C)[C@H](C(=O)O[C@H](C#N)c2cccc(Oc3ccccc3)c2)[C@@H]1/C=C(\Cl)C(F)(F)F | inactive | –
18 | COc1ccccc1N | inactive | –
19 | CC(C)=CC1C(C(=O)OCc2cccc(Oc3ccccc3)c2)C1(C)C (stereo not given) | inactive | –
20 | Oc1ccc(Cc2ccc(O)cc2)cc1 | inactive | –

Row | Compound | outcome | AC50
21 | Cc1cccc(OP(=O)(Oc2cccc(C)c2)Oc2cccc(C)c2)c1 | inactive | –
22 | O=C(Cc1ccccc1)OCCc1ccccc1 | inactive | –
23 | Cc1c([N+](=O)[O-])c(C)c([N+](=O)[O-])c(C(C)(C)C)c1[N+](=O)[O-] | inactive | –
24 | CCOP(=S)(OCC)OP(=S)(OCC)OCC | inactive | –
25 | CN(C)C(=S)S | inactive | –
26 | O=C(O)C1(c2ccc3c(c2)OC[C@H](Cc2ccc(-c4ccccc4)cc2)[C@H]3O)CCCC1 | – | 35.7 µM (active)
27 | Oc1c(Cl)cc(Cl)cc1Cl | inactive | –
28 | c1ccc(-c2cccc(-c3ccccc3)c2)cc1 | inactive | –
29 | CCOC(=O)CCN(SN(C)C(=O)Oc1cccc2c1OC(C)(C)C2)C(C)C | inactive | –
30 | NC(=O)CCl | inactive | –
31 | CCN(CC)C(=O)C(Cl)=C(C)OP(=O)(OC)OC | inactive | –
32 | CCCCOC(=O)COC(=O)c1ccccc1C(=O)OCCCC | inactive | –
33 | c1ccc2sc(SNC3CCCCC3)nc2c1 | inactive | –
34 | CC(C)N(C(=O)CCl)c1ccccc1 | – | 33.3 µM (active)
35 | Clc1cccc(Cl)c1Cl | inactive | –
36 | CC(C)(C)c1ccccc1O | inactive | –
37 | Oc1c(Br)cc(Br)cc1Br | inactive | –
38 | Cc1ccccc1OP(=O)(Oc1ccccc1)Oc1ccccc1 | inactive | –
39 | OCCN(CCO)CCO | inactive | –
40 | CCOP(=S)(OCC)SCS(=O)(=O)C(C)(C)C | inactive | –

— PubChem BioAssay (EPA / NIEHS)
